Test [1] in a line: qHTS assay to identify small molecule antagonists of the estrogen related receptor (ERR) signaling pathway from Tox21 library - cell viability counter screen (AID 1224834). Further: on the % scale 0 is the no-effect control and ±100 the full control effect; nearly all actives have a fitted effect of over 30% in size. A digest of the protocol: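 Seeded ERR cells were rested 6 h at 37 C/5% CO2 before compounds, positive and negative controls or DMSO were added. Incubation continued for 17.5 h, and viability was then quantified by CellTiter-Fluor fluorescence.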
Background: qHTS replaces the single test concentration by a dilution series.

The target in test [2] is Luciferin 4-monooxygenase (Photinus pyralis) (UniProt P08659). As to the kind of experiment: qHTS assay to identify small molecule inhibitors of firefly luciferase (AID 1224835). Further: nearly all actives have a fitted effect of over 25% in size. Further: potency means the concentration at half of the fitted maximal effect. A digest of the protocol: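 Quantitative HTS format; KM concentrations of both substrates. Purified P. pyralis FLuc activity quantified from luminescence images.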
Luciferin 4-monooxygenase (Photinus pyralis), sequence (P08659 whole entry, looked up): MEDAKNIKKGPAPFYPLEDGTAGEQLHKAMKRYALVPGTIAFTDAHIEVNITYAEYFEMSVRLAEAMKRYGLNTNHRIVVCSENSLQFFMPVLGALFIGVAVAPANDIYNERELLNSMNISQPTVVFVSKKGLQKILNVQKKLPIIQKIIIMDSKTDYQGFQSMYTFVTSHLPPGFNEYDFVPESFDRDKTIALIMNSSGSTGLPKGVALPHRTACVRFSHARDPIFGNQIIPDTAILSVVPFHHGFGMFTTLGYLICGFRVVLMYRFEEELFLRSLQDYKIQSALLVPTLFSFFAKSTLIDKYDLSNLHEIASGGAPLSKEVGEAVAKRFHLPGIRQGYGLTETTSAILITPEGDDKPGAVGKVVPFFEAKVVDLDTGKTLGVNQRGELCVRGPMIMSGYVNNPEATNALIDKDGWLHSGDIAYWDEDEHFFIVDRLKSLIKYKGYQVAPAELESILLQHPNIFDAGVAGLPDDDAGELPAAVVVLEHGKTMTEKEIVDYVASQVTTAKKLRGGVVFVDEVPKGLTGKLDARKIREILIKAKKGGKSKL
Test [3] can be described thus: qHTS assay to identify small molecule agonists of the constitutive androstane receptor (CAR) signaling pathway - cell viability counter screen (AID 1224836). Further: on the % scale 0 is the no-effect control and ±100 the full control effect; nearly all actives have a fitted effect of over 45% in size. A digest of the protocol: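 HepG2 cells stably carrying hCAR and a CYP2B6-2.2kb reporter were plated 4 h, then given compounds at 15 concentrations plus PK11195 (final 0.75 uM). After 23 h at 37 C, viability was read by CellTiter-Fluor fluorescence.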

Test [4] in a line: qHTS assay to identify small molecule antagonists of the constitutive androstane receptor (CAR) signaling pathway - cell viability counter screen (AID 1224837). Further: on the % scale 0 is the no-effect control and ±100 the full control effect; nearly all actives have a fitted effect of over 45% in size. A digest of the protocol:
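To flag cytotoxic false antagonists, HepG2 hCAR/CYP2B6-2.2kb cells were treated 23 hr with 15-concentration compound series and 50 nM CITCO at 37 C/5% CO2; CellTiter-Fluor fluorescence was the measured end point.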

Test [5] addresses Nuclear receptor subfamily 1 group I member 3 (Homo sapiens) (UniProt Q14994). Briefly: qHTS assay to identify small molecule antagonists of the constitutive androstane receptor (CAR) signaling pathway (AID 1224838). Further: on the % scale 0 is the no-effect control and ±100 the full control effect; nearly all actives have a fitted effect of over 40% in size. A digest of the protocol: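 Human hepatoma HepG2 cells expressing hCAR and a CYP2B6 promoter (2.2 kb) luciferase construct; compound titration (15 points) with 50 nM CITCO final, 24 h at 37 C/5% CO2; luminescence via ONE-Glo after 30 min at room temperature.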

For test [6] the target is unchanged. As to the kind of experiment: qHTS assay to identify small molecule agonists of the constitutive androstane receptor (CAR) signaling pathway (AID 1224839). Further: nearly all actives have a fitted effect of over 15% in size. Further: potency means the concentration at half of the fitted maximal effect. On activation: on the % scale 0 is the no-effect control and ±100 the full control effect. In a few lines:
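HepG2 cells stably expressing hCAR and a CYP2B6-2.2kb luciferase reporter were treated with compounds at 15 concentrations plus 0.75 uM PK11195 (final) for 24 h at 37 C; luminescence was read after ONE-Glo addition.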

A short description of test [7]: qHTS assay to identify small molecule antagonists of the estrogen related receptor signaling pathway with the pleiotropic PPARgamma coactivator (PGC) from Tox21 10K library - cell viability counter screen (AID 1224840; active means well fitted cell-killing curve with a large enough effect in the repeat runs, not every such curve was filed as active; further: on the % scale 0 is the no-effect control and ±100 the full control effect; nearly all actives have a fitted effect of over 40% in size). In a few lines:
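Seeded PGC/ERR cells (2,000/well, 6 h, 37 C/5% CO2) get compound by pin tool; 17.5 h incubation at 37 C; CellTiter-Fluor added, 30 min, fluorescence measured.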

A short description of test [8]: qHTS assay to identify small molecule antagonists of the estrogen related receptor signaling pathway with the pleiotropic PPARgamma coactivator (PGC) from Tox21 10K library (AID 1224841; call rule not given here; further: on the % scale 0 is the no-effect control and ±100 the full control effect; actives are mostly falling curves and most rising ones were filed inactive; nearly all actives have a fitted effect of over 50% in size). A digest of the protocol: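 Test chemicals dissolved in DMSO were applied to pre-incubated (6 h) PGC/ERR cells at 2,000 cells/well for an 18 h, 37 C treatment; reporter luminescence was then read using One-Glo.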

A short description of test [9]: qHTS assay to identify small molecule agonists of the estrogen related receptor signaling pathway with the pleiotropic PPARgamma coactivator (PGC) from Tox21 10K library (AID 1224842). Further: nearly all actives have a fitted effect of over 15% in size. Further: potency means the concentration at half of the fitted maximal effect. On activation: on the % scale 0 is the no-effect control and ±100 the full control effect. A digest of the protocol:
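PGC/ERR reporter cells (NTP line) were seeded 2,000 per well, rested 6 h at 37 C/5% CO2, then pin-dosed with compounds in DMSO for 18 h at 37 C; luciferase read by One-Glo luminescence after 30 min at room temperature.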

Test [10] is described as follows: qHTS assay to identify small molecule agonists of the hypoxia (HIF-1) signaling pathway - cell viability counter screen (AID 1224844; calls by dose curve; further: on the % scale 0 is the no-effect control and ±100 the full control effect; nearly all actives have a fitted effect of over 50% in size). In a few lines:
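HRE-bla ME-180; 0.5% dFBS; cpd 17 h, 37C, 5% CO2; CellTiter-Glo lum., 30 min RT, post-FRET read, same wells.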

Test [11] is described as follows: qHTS assay to identify small molecule agonists of H2AX (AID 1224845; active means well fitted activation curve with a large enough effect in the signal ratio in the repeat runs, not every such curve was filed as active; the % refers to the signal ratio; further: on the % scale 0 is the no-effect control and ±100 the full control effect). A digest of the protocol: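 Wild-type CHO-K1 cells plated overnight, then exposed 3 hr at 37C to compounds at 15 concentrations (0.76% DMSO). Lysed, then HTRF anti-pH2AX(S139)-cryptate/anti-H2AX-d2 detection after 24 hr at room temperature; emissions 665 and 620 nm.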
Test [12] can be described thus: qHTS assay to identify small molecule agonists of the hypoxia (HIF-1) signaling pathway (AID 1224846; active means well fitted activation curve with a large enough effect in the signal ratio in the repeat runs, not every such curve was filed as active; the % refers to the signal ratio; further: on the % scale 0 is the no-effect control and ±100 the full control effect). In a few lines: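 Reporter induction in HRE-bla ME-180 cells is taken as agonism: cells sit 5 hrs after plating, receive compounds or DMSO only, incubate 17 hrs at 37C under 5% CO2, and are loaded with CCF4-AM for beta-lactamase FRET measurement.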
Test [13] is described as follows: qHTS assay to identify small molecule agonists of H2AX - cell viability counter screen (AID 1224847; calls by dose curve; further: top concentration of the series differs between compounds; on the % scale 0 is the no-effect control and ±100 the full control effect; nearly all actives have a fitted effect of over 30% in size). In a few lines:
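Wild-type CHO-K1 cells (10% FBS medium) were plated overnight at 37C, exposed to compounds at 15 concentrations for 3 hr at 37C (0.76% DMSO final), and viability was read as CellTiter-Glo luminescence after 30 min at room temperature.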

The nature of test [14]: qHTS assay to identify small molecule antagonists of the estrogen related receptor (ERR) signaling pathway from Tox21 library (AID 1224848). Further: on the % scale 0 is the no-effect control and ±100 the full control effect; nearly all actives have a fitted effect of over 50% in size. A digest of the protocol:
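Tox21 10K compounds in DMSO tested for ERR pathway antagonism in NTP's ERR cell line; 18 h, 37 C exposure; ONE-Glo luminescence.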

Test [15] can be described thus: qHTS assay to identify small molecule agonists of the estrogen related receptor (ERR) signaling pathway from Tox21 library (AID 1224849; calls by dose curve; further: on the % scale 0 is the no-effect control and ±100 the full control effect; nearly all actives have a fitted effect of over 15% in size). To be noted: ERR reporter cell line, ONE-Glo luciferase, 18 h; at 92.4 µM (top of the series). A digest of the protocol:
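Tox21 compounds tested for ERR agonism in an NTP reporter cell line: 18 h treatment at 37 C, then ONE-Glo luminescence.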

A short description of test [16]: qHTS RealTime-Glo MT Cell Viability Assay in HepG2 cells - 24 hour (AID 1224867). Further: on the % scale 0 is the no-effect control and ±100 the full control effect; nearly all actives have a fitted effect of over 50% in size. A digest of the protocol:
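Cell number in HepG2 cultures estimated from NanoLuc luminescence generated by metabolic reduction of a prosubstrate by living cells. The homogeneous, nonlytic format allowed repeated reads at 0, 8, 16, 24, 32 and 40 h of compound exposure.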

Test [17] in a line: A CellTox Green Cytotoxicity Assay to monitor cytotoxicity in HEK293 cells - 0 hour (AID 1224869). A digest of the protocol: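 Tox21 screen in HEK293: membrane-impermeant cyanine dye fluoresces on binding dead-cell DNA; compound pinned 5 h post-seeding, plates held at 37 C, signal read repeatedly through 40 h.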
In test [18] the target is Thyrotropin receptor (Homo sapiens) (UniProt P16473). Briefly: qHTS assay to identify small molecule agonists of the thyroid stimulating hormone receptor (TSHR) signaling pathway (AID 1224843; calls by dose curve; further: on the % scale 0 is the no-effect control and ±100 the full control effect; nearly all actives have a fitted effect of over 45% in size). A digest of the protocol: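 Using 15 concentrations per compound in triplicate, cAMP production was monitored in TSHR-HEK293 cells after 30 min compound incubation at RT; HTRF reagents followed, with fluorescence intensity recorded after 1 h.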
Thyrotropin receptor (Homo sapiens), sequence (P16473 whole entry, looked up): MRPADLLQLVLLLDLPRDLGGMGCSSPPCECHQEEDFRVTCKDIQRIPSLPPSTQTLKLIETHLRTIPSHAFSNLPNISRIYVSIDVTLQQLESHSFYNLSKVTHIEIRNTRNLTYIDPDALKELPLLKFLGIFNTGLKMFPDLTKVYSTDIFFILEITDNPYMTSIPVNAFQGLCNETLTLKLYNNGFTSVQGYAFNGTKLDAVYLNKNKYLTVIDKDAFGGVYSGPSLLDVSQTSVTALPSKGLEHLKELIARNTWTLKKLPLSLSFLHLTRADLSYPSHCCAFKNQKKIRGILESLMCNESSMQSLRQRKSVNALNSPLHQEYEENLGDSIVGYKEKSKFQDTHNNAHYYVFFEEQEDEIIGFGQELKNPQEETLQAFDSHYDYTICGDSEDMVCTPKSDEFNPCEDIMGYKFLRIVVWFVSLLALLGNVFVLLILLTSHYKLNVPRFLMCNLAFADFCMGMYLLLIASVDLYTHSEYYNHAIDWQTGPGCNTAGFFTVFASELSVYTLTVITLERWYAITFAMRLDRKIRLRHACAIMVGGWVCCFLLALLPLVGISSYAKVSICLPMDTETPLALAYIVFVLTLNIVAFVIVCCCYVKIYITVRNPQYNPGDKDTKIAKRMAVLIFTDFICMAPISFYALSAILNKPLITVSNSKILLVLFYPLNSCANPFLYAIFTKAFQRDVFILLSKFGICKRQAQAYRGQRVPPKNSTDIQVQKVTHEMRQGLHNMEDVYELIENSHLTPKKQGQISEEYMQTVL

Test [19] in a line: qHTS RealTime-Glo MT Cell Viability Assay in HEK293 cells - 32 hour (AID 1224868). In a few lines: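 Homogeneous bioluminescent viability format in HEK293 cells (600 cells/well). Following 5 h at 37 C/5% CO2, 23 nL compound was pintooled; the signal was measured repeatedly during 40 h incubation.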
Test [20] is described as follows: qHTS assay to identify small molecule agonists of the estrogen related receptor signaling pathway with the pleiotropic PPARgamma coactivator (PGC) (AID 1224823). Further: potency means the concentration at half of the fitted maximal effect. A digest of the protocol:
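In this quantitative high-throughput screen, an 18 h, 37 C treatment of PGC/ERR cells with compounds in DMSO preceded a One-Glo luminescence read taken after 30 min at room temperature.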

Values joined by “and” are separate entries in the source; they are usually repeats but may differ in a detail not shown here. Equal values may be shown once. Results filed as inconclusive are left out. Some structures have more than one record in an assay (separate samples or runs), and their calls can disagree. Active and inactive are the calls of the source. Unless noted, the call rests on the fitted dose curve; in most records, active means well fitted curve in the direction sought with a large enough effect in the repeat runs; inconclusive means weak or mixed curves; inactive means no such curve, though single readings can be large; an effect the other way counts as inactive or inconclusive.

Nuclear receptor subfamily 1 group I member 3 (Homo sapiens), sequence (Q14994 whole entry, looked up): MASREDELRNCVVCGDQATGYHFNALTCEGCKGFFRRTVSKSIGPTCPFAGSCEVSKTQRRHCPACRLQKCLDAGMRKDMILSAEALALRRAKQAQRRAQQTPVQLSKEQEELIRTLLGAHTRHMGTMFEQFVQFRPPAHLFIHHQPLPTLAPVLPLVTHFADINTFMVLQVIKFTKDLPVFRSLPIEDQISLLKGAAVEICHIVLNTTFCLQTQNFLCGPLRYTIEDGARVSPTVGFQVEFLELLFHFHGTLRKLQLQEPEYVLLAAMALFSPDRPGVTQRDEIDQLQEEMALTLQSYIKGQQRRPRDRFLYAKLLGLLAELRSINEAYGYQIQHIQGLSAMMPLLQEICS

For the compound `CCCCC(CC)C(=O)OCCOCCOCCOC(=O)C(CC)CCCC` (stereo not given), the Potency result in test [1], in test [2], in [3], in test [4], in [5] and in test [6] was “inactive” in each case. In addition, the Potency entry in test [7], in test [8], in test [9], in test [10], in [11] and in test [13] was “inactive” in each case. In addition, the Potency entry in [14], in test [16] and in [17] was “inactive” in each case. Also, the call in test [12] was inactive. Moreover, the activity change, positive = activation in [15] is -11.1% (inactive) and 0.258% (inactive).
Regarding `CC(=O)CCc1ccccc1`, the Potency entry in [1], in test [2], in [3], in [4], in test [5] and in [6] was “inactive” throughout. Besides, the Potency result in test [7], in test [8], in test [9], in [18], in [10] and in test [11] was “inactive” in each case. Further, the Potency entry in test [13], in test [14], in [16] and in [19] was “inactive” in each case. The outcome in test [12] was inactive.
As to `CCCCC(CC)COC(C)=O` (stereo not given), the Potency result in test [1], in test [2], in test [3], in [4], in test [5] and in [6] was “inactive” each time. In addition, the Potency result in test [7], in test [8], in test [9], in test [18], in [10] and in [11] was “inactive” throughout. Further, the Potency result in test [13], in test [14], in [16], in [19] and in test [17] was “inactive” each time. For the same compound, the compound was classed as inactive in test [12]. For the same compound, in test [15], the activity change, positive = activation is 8.75% (inactive) and 0.0839% (inactive).
`CN(CCOc1ccc(CC2SC(=O)NC2=O)cc1)c1ccccn1` (stereo not given): the Potency entry in test [1], in test [3], in [4], in [5], in test [6] and in test [7] was “inactive” in each case. Further, the Potency entry in [18], in test [10], in test [11], in test [13], in [16] and in [19] was “inactive” each time. The Potency in test [2] was 70.6 µM (active) and inactive. Moreover, in [12], the call was inactive.
Consider `CCOC(=O)[C@H](CCc1ccccc1)N[C@@H](C)C(=O)N1Cc2ccccc2C[C@H]1C(=O)O`, for which the Potency result in [1], in test [2], in test [3], in test [4], in test [5] and in test [6] was “inactive” in each case. The Potency result in test [7], in test [8], in [9], in [10], in test [11] and in [13] was “inactive” each time. Moreover, the Potency entry in test [14], in [16], in test [19] and in test [17] was “inactive” throughout. Besides, the result in [12] was inactive.
With `CCc1ccc(O)cc1`, the Potency result in [1], in test [2], in test [3], in [4], in test [5] and in [6] was “inactive” each time. Also, the Potency entry in test [7], in test [8], in [9], in test [18], in test [10] and in test [11] was “inactive” in each case. In addition, the Potency result in test [13], in test [14], in test [16], in test [19] and in [17] was “inactive” in each case. For the same compound, the outcome in [12] was inactive. Moreover, the activity change, positive = activation in test [15] is 0.519% (inactive) and 6.7% (inactive).
As for `O=c1c(-c2ccc(O)cc2)coc2cc(O)ccc12`, the Potency was 20.3 µM (active) in [20]; 24.9 µM (active) and 12.6 µM (active) in test [2]; 15.2 µM (active) and 10.9 µM (active) in [6]; 24.1 µM (active) and 27.3 µM (active) in [9]. Further, the Potency entry in test [1], in test [3], in test [4], in test [5], in test [7] and in test [8] was “inactive” throughout. The Potency result in test [18], in [10], in test [11], in test [13], in [14] and in test [16] was “inactive” in each case. The Potency entry in [17] is “inactive”.

The record behind these values is PubChem BioAssay (Tox21).
